# Screens from PubChem.
# HT1080-NT tox: qHTS for induction of synthetic lethality in tumor cells producing 2HG: qHTS for the HT-1080-NT fibrosarcoma cell line. HT-1080-NT fibrosarcoma viability, CellTiter-Glo ATP luminescence, 48 h. Potency, µM (series often up to 46.1 µM), for the others: at the top dose activity, negative = less viability, hits mostly cytotoxic. actives 1.6% (n = 360,000);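 note: NT is the 2HG producing partner of a matched IDH1 knockdown line; potency is the fitted concentration of half-maximal effect; 0% = DMSO-treated cells and -100% = media-only wells without cells; nearly all actives have a fitted effect of over 55% in size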
#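 Read-out is CellTiter-Glo luminescence after 10 minutes at room temperature, following 48 hours' compound treatment of HT-1080-NT cells (750 cells/well, RPMI, 5% FBS, 37 degrees C).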
# HT1080 IDH1KD tx: qHTS for induction of synthetic lethality in tumor cells producing 2HG: qHTS for the HT-1080-IDH1KD cell line; HT-1080 IDH1 knockdown viability, ATP luminescence, 48 h; Potency, µM (series often up to 46.1 µM), for inactives: at the top dose activity, negative = toxicity, usual class: cytotoxic; actives 2% (n = 360,000); AID 686971, 2013;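 note: potency is the fitted concentration of half-maximal effect; 0% = DMSO wells and -100% = cell-free medium wells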
#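 After a 2 h attachment period, IDH1KD HT-1080 cells took pin-transferred compound for 48 h at 37 °C; ATP-based luminescence after 10 min room-temperature reagent incubation reported viability.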
# ELG1 DNA repair: qHTS screen for small molecules that inhibit ELG1-dependent DNA repair in human embryonic kidney (HEK293T) cells expressing luciferase-tagged ELG1; HEK293T ELG1-luciferase reporter, luminescence, 16 h; DNA damage induced by 5-fluorouridine; Potency, µM (series often up to 46.1 µM), for the others: at the top dose activity change, negative = inhibition, hits mostly inhibitors; AID 504467, 2011; actives 2.3% (n = 330,000); note: potency is the fitted concentration of half-maximal effect; nearly all actives have a fitted effect of over 55% in size
#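 HEK293T cells expressing luciferase-tagged ELG1 (2,000/well) received 5-Fluorouridine plus compound or DMSO for 16 hr at 37 °C. Luciferase was read by ONE-Glo luminescence after 30 min at room temperature.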
# IL1B secr inh: qHTS for Inhibitors of Inflammasome Signaling: IL-1-beta AlphaLISA Primary Screen | AID 743279, 2014 | actives 4.7% (n = 360,000) | THP-1 LPS/ATP IL-1B secretion, AlphaLISA, 16 h; stronger effect = lower value | activity change, % at 57.5 µM; in the data active = activity change below about -50%; inconclusive = mostly about -30% to -49%
#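 THP-1 cells pretreated 1 hr with compounds (up to 57.5 uM final), then stimulated with LPS (250 ng/mL final) plus ATP (1.25 mM final); secreted IL-1B measured by AlphaLISA after 16 hr, decreased signal indicating inhibition.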
# TDP1 cell CPT: qHTS for Inhibitors of human tyrosyl-DNA phosphodiesterase 1 (TDP1): qHTS in cells in presence of CPT; chicken DT40 Tdp1-/-;hTDP1 cells + 20 nM CPT, ATP luminescence, 48 h; actives 12% (n = 420,000); Potency, µM (top dose mostly 46.2 µM), for inactives: at the top dose activity change, negative = growth inhibition, most hits filed as inhibitors; note: potency is the fitted concentration of half-maximal effect; nearly all actives have a fitted effect of over 55% in size
#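 Chicken DT40 Tdp1-/- cells stably complemented with human TDP1 were seeded at 400 cells/well in medium containing 20 nM camptothecin, exposed to pin-transferred compounds, and grown at 37 °C for at least 48 hr. Viability was read as ATP luminescence.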
# DT40 TDP1 no CPT: qHTS for Inhibitors of human tyrosyl-DNA phosphodiesterase 1 (TDP1): qHTS in cells in absence of CPT | DT40 Tdp1-/- hTDP1 cells, no CPT, ATP luminescence, 48 h | actives 15% (n = 420,000) | AID 686978, 2013 | Potency, µM (series often up to 46.2 µM), for the others: top-dose activity change, negative = growth inhibition, usual class: inhibitors; note: potency is the fitted concentration of half-maximal effect; nearly all actives have a fitted effect of over 55% in size
#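 Cells were dispensed at 400 per well, compounds added by pin tool, plates incubated ≥48 hr at 37 °C, then CellTiter-Glo added for 30 min at room temperature before luminescence reading. Line: DT40 Tdp1-/- complemented with hTDP1; camptothecin omitted.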
# * = called active by the depositor; i = inactive; ? = inconclusive; · = no result shown; [ ] = dose if it differs, or a comment. Rows were chosen to be rich in hits. Some 19% of all compounds tested hit in one or more screens of this group. Unless noted, calls come from the whole dose curve; as a rule, active = well fitted curve in the direction sought with a large enough effect; inconclusive = small, poorly fitted or top-dose-only effect, or another doubt; inactive = no such curve, though single readings can be large; an effect the other way counts as inactive or inconclusive. Unless noted, % is set by controls: 0 for no effect and ±100 for the full control effect.
SMILES,HT1080-NT tox,HT1080 IDH1KD tx,ELG1 DNA repair,IL1B secr inh,TDP1 cell CPT,DT40 TDP1 no CPT
O=C(CCNC(=O)c1ccc(Cl)cc1)Nc1cccc(S(=O)(=O)N2CCCCCC2)c1,-11%,-15%,-16%,?,?,-22%
COc1ccccc1N(CC(=O)NCCSCc1ccccc1)S(=O)(=O)c1ccc(C)cc1,-16%,?,?,-19,9.2µM*,12µM*
CCN1CCN(Cc2cccc(Oc3ccccc3)c2)CC1,1%,11%,-3%,-12,-15%,-15%
Cc1ccc(C(=O)Nc2nnc(S(=O)(=O)N3c4ccccc4CC3C)s2)cc1 (stereo not drawn),·,·,·,·,?,23µM*
COc1cccc(CNC(=O)Nc2cccs2)c1,-4%,-5%,?,-2,7.3µM*,?
COc1ccccc1CNC(=O)c1cc(C)nc2ccccc12,1%,0%,0%,7,-30%,?
CCc1ccc(NC(=O)CSc2nc(C)c(C(=O)Nc3ccccc3)c(-c3ccc(OC)c(OC)c3)c2C#N)cc1,·,·,·,·,-2%,4%
CCN(c1ccccc1)S(=O)(=O)c1ccc2c(c1)N(C(C)=O)CCO2,3%,3%,13%,82,4%,-30%
CC(C)OC(=O)C(C(=O)C(F)(F)F)c1cc(NS(=O)(=O)c2ccc3c4c(cccc24)C(=O)N3)ccc1O (stereo not drawn),·,·,·,·,12µM*,?
Cc1ccc([N+](=O)[O-])cc1NC(=O)CNC1CCCCC1,4%,-3%,1%,4,5%,-9%
COc1cc2nc(N3CCCCC3)nc(NC(C)C)c2cc1OC,?,?,·,·,5µM*,?
Cc1ccc(N2CC(C(=O)Nc3ccc(S(=O)(=O)Nc4nccc(C)n4)cc3)CC2=O)cc1 (stereo not drawn),6%,13%,0%,-11,-4%,2%
CCCC(=O)Nc1c(-c2ccccc2)[nH][nH]c1=O,23%,14%,·,13,-5%,16%
O=C(Nc1cc(S(=O)(=O)N2CCCCC2)ccc1Cl)c1ccccc1NS(=O)(=O)c1ccc(F)cc1,0.58µM*,?,4.1µM*,-22,5.2µM*,2.6µM*
CCc1ccc(S(=O)(=O)N2c3ccc(C)cc3C3CN(C)CCC32)cc1 (stereo not drawn),-3%,-2%,8%,-51*,?,?
CC(C)c1ccc2oc(-c3ccc(NC(=O)c4ncn[nH]4)cc3)nc2c1,-3%,?,?,1,?,?
CN(C)CC(=O)N1c2ccccc2CCc2ccc(NC(=O)c3ccc(N)cc3)cc21,-5%,3%,?,-21,-3%,-4%
CCC(Oc1ccccc1)C(=O)Nc1ccc(OCc2cc(=O)n3ccc(C)cc3n2)cc1 (stereo not drawn),·,·,·,·,?,18µM*
COc1ccc(CCNC(=O)c2cc(C3CC3)nc3c2cnn3C(C)C)cc1,-12%,-7%,?,-27,?,18µM*
Cc1ccc(CNC(=O)c2ccc(-c3nc(CS(=O)(=O)c4ccc(C)cc4)c(C)o3)cc2)cc1,·,·,·,·,13µM*,7.3µM*
CSc1ccccc1C(=O)OCC(=O)NC1CC1,12%,8%,·,2,10%,-6%
CCOC(=O)c1cnc2ccc(C(=O)OC)cc2c1NCCCN1CCOCC1,-1%,13%,-26%,-60*,?,?
COc1ccc2[nH]cc(CCO)c2c1,·,·,·,·,1%,-14%
Cc1c(C(=O)N2CCC(C)CC2)sc2ncn(CC(=O)N3CCC(C)CC3)c(=O)c12,15%,3%,3%,11,-17%,27%
CCc1ccc(C(=O)NNC(=O)CN2C(=O)NC3(CCCC3)C2=O)cc1,0%,2%,14%,8,-17%,-13%
SMILES,HT1080-NT tox,HT1080 IDH1KD tx,ELG1 DNA repair,IL1B secr inh,TDP1 cell CPT,DT40 TDP1 no CPT
Cc1cc(NS(=O)(=O)c2ccc(N)cc2)nc(C)n1,·,·,·,·,-4%,-27%
COc1ccc(NC(NC(=O)c2ccc(OC)cc2)C(Cl)(Cl)Cl)cc1 (stereo not drawn),4%,-19%,-6%,-78*,?,?
COc1ccccc1Nc1nn2c(=O)c3ccc(C(=O)N4CCCCC4)cc3nc2s1,0%,9%,-8%,-20,13µM*,16µM*
C=CCn1c(-c2ccc(OC)c(OC)c2)cs/c1=N\c1ccccn1,0%,-8%,-26%,-1,?,?
c1ccc(COc2ncnc3c2ncn3CCCNCCN2CCOCC2)cc1,5%,-2%,·,14,33%,4%
CCc1cc(Cn2nc(-c3ccccc3)cc2C(=O)NCc2ccccc2OC)on1,4%,-4%,-3%,?,?,21µM*
COc1ccc(/C=C/C(=O)N2CCN(S(=O)(=O)c3ccccc3)CC2)cc1OC,13%,10%,-1%,-5,-7%,?
C=CCn1c(Cc2ccccc2)nc2c(cnn2-c2ccccc2)c1=O,?,?,21µM*,14,?,23µM*
CCOC(=O)c1cn(-c2c(C)n(C)n(-c3ccccc3)c2=O)c2c(F)c(F)c(F)cc2c1=O,-2%,10%,-4%,-7,7%,9%
CCOc1ccc(C(=O)c2cnc3ccc(Cl)cc3c2S(=O)(=O)c2ccc(C)cc2)cc1,·,·,·,·,5.8µM*,5.2µM*
C(=N\NC1=Nc2cccc3cccc1c23)/c1ccccc1,-2%,-5%,?,-1,7%,?
Cc1cc(C)c(Cn2c3ccccc3c3cnn(CC(=O)NC4CCCCCC4)c(=O)c32)c(C)c1,·,·,·,·,-22%,?
